CatG inh = inhibitors of human cathepsin G; inhibition, % at 5 µM (by protocol); 62,000 tested, 0.2% active; purified enzyme, AMC-tetrapeptide fluorescence, pooled mixtures; P08311;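 active means inhibition above 20% in each of the two mixture wells holding the compound; inactive means inhibition of 20% or less in either well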;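 further: 0% = enzyme control without mixture and 100% = blank lacking enzyme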
WNV protease inh = inhibitors of West Nile virus NS2B-NS3 protease; P06935; WNV NS2B-NS3 protease, fluorogenic substrate Ex360/Em465; stronger effect = lower value; z-score (concentration not given with the values); 65,000 tested, 0.18% active; AID 577; in the data active means z-score below about -3
FXIIa inh mix = inhibitors of human coagulation factor XIIa, pooled mixtures; inhibition, % at 5 µM; 62,000 tested, 0.2% active; P00748; purified FXIIa, fluorogenic substrate;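 further: 0% = enzyme without compound and 100% = no enzyme blank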
Target sequence (P00748 20-372 limits assumed): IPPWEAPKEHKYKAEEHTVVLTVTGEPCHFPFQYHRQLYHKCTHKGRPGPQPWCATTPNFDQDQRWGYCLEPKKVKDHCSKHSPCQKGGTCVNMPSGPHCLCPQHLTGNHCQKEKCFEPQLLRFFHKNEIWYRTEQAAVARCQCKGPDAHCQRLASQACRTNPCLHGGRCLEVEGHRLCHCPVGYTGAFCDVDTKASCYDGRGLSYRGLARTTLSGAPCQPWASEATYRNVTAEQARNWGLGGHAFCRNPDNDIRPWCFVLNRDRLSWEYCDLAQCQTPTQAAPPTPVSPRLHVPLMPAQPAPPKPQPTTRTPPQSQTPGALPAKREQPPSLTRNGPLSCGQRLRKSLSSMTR
Target sequence (P00748 373-615 limits assumed): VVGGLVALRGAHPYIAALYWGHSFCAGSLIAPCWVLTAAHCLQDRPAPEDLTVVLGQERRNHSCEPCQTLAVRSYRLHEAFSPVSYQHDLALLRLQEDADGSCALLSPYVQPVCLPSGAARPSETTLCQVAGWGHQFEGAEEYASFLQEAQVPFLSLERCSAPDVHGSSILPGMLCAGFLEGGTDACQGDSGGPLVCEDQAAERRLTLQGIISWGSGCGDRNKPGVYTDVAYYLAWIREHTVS
C1s block = human complement C1s inhibition; P09871; purified C1s, fluorogenic AMC substrate, pooled mixtures; mean inhibition % of two 10-compound mixtures (stronger effect = higher value), % at 5 µM (by protocol); 62,000 tested, 0.16% active; AID 538;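 active means inhibition above 20% in each of the two 10-compound mixture wells holding the compound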;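 further: 0% = enzyme wells lacking compound mixture and 100% = no-enzyme blank wells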
Htt clearance = compounds clearing mutant huntingtin protein; HeLa Exon1htt(103Q)mCFP, aggregate imaging; zero = plate's median compound well; 47,000 tested, 0.42% active; inhibition, % at 1.5 µM;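 active means inhibition of aggregate fluorescence above about 70%, also judged a hit by eye on the cell image, limit read from the data, passing the limit was not always enough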;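 further: cells exposed to compound for three days before fixation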
FXIa mix inh = blocks human factor XIa in pooled compound mixtures; 62,000 tested, 0.19% active; P03951; purified FXIa, fluorogenic substrate; inhibition, % at 5 µM; AID 680;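 further: each value is inhibition by a whole ten-compound pool holding the compound; 0% = enzyme with no mixture and 100% = wells lacking enzyme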
* marks the source's active call; other numbers are inactive results; x = no result shown. An excerpt weighted towards active compounds, which were near 0.75% of everything screened. Unless noted, no stated cut-off is given here; in the data, active means inhibition above about 20% (passing the limit was not always enough); inactive means the rest.

SMILES	CatG inh	WNV protease inh	FXIIa inh mix	C1s block	Htt clearance	FXIa mix inh
O=C(NCc1ccc2c(c1)OCO2)c1cccc(C(=O)NCc2ccc3c(c2)OCO3)c1	0	2.3	1	-5	x	5
O=C(CSc1nnc(-c2ccco2)n1Cc1ccco1)Nc1ccccc1	x	x	x	x	29	x
COCCNC(=O)c1noc2c1CCc1cc(OC)ccc1-2	50*	-0.7	-14	16	x	5
COc1cc2[nH]c(=S)n(CC3CCCO3)c(=O)c2cc1OC (configuration not stated)	-5	-0.04	4	-2	16	5
Cc1sc2nc3c(C(=O)N4CCN(c5ncccn5)CC4)cccn3c(=O)c2c1C	-11	1.2	11	-19	x	3
N#Cc1nc(-c2ccc(OCc3ccccc3)cc2)oc1NCc1cccnc1	2	0.84	3	1	x	23
O=C(NC1CCCc2ccccc21)C1CCN(c2c(N3CCCC3)c(=O)c2=O)CC1 (configuration not stated)	-1	1.1	6	-2	x	9
COC(=O)c1cccc(S(=O)(=O)N2CCC(C)CC2)c1	-11	0.45	6	-2	71*	5
CCOc1ncccc1C(=O)OCc1cc(=O)n2c(n1)sc1ccccc12	-1	-0.16	-16	-11	x	0
CCOc1ccc(-c2nnn(CC(=O)NCc3ccc4c(c3)OCO4)n2)cc1	x	x	x	x	76*	x
CCOc1cc2[nH]c(=S)n(CC3CCCO3)c(=O)c2cc1OCC (configuration not stated)	14	-0.1	20	22*	-34	8
CCN1C(=O)C(O)(C2COC(C)(C)CC2=O)c2ccccc21 (configuration not stated)	x	x	x	x	-2	x
COc1ccc2c(c1)CCc1c(C(=O)NCCCn3ccnc3)noc1-2	36*	-0.41	4	-4	7	4
COc1ccc(OCC(=O)Nc2ccc(S(=O)(=O)N3CCOCC3)cc2)cc1	7	-0.52	7	-6	87*	-4
COc1ccc2c(c1)CCc1c(C(=O)NCc3ccco3)noc1-2	56*	-0.53	13	11	x	15
COc1ccccc1-c1c(C#N)c(SCC(=O)N2CCCC2)nc(C)c1C(N)=O	25*	-0.57	-18	11	36	7
Cc1c(CCC#N)c(N2CCN(C3CCCCC3)CC2)n2c(nc3ccccc32)c1C#N	9	-1.1	-1	-2	x	6
COc1ccccc1CNS(=O)(=O)c1c(C)noc1C	4	-0.63	5	-33	x	3
Cc1cc(-c2ccccc2)nc(N2CCC(C(=O)NCC3CCCCC3)CC2)n1	x	x	x	x	-42	x
CC(C)Oc1ccc(C2c3c(oc4ccccc4c3=O)C(=O)N2CCCN2CCOCC2)cc1 (configuration not stated)	13	-0.23	-13	16	34	4
CC(C)n1c(SCC(=O)N2CCCc3ccccc32)nc2c1c(=O)n(C)c(=O)n2C	8	-0.07	5	10	x	7
CCOc1ccc(S(=O)(=O)N(CC(=O)O)c2ccc(C)cc2)cc1	3	0.57	48*	3	-30	-1
Cc1ccccc1NC(=O)CCC(=O)OCCCC(F)(F)C(F)(F)F	10	1.1	4	8	x	0
O=C(COc1ccccc1)NC(Cc1c[nH]c2ccccc12)C(=O)O (configuration not stated)	3	-1.1	2	-19	71*	-4
O=C(NCc1ccc2c(c1)OCO2)c1cccc(N2CCCC2=O)c1	11	-0.09	27*	15	x	5
SMILES	CatG inh	WNV protease inh	FXIIa inh mix	C1s block	Htt clearance	FXIa mix inh
O=C(CCn1c(=S)[nH]c2ccccc2c1=O)N1CCN(c2ccccn2)CC1	11	-0.9	0	6	x	3
COc1ccc(S(=O)(=O)N2CCC(C(N)=O)CC2)cc1	48	-1.9	-12	-8	x	31*
COc1ccccc1NC(=O)CSc1nnc(-c2ccccn2)n1Cc1ccco1	31*	0.09	3	28	42	50*
CC(Sc1nc2ccccc2s1)C(=O)N1CCOCC1 (configuration not stated)	11	-0.62	-16	15	63	4
CCn1c2ccccc2c2cc(NC(=O)CSc3nnc(-c4ccccc4OC)n3N)ccc21	5	-0.95	9	-12	76*	-1
C=CCc1c(C)c(C#N)c2nc3ccccc3n2c1N1CCN(C)CC1	x	-0.52	x	x	x	x
CCOc1ccccc1N(CC(=O)O)S(=O)(=O)c1ccc(C)cc1	8	-1.6	6	0	22	15
COc1ccccc1-c1nc2n(n1)C(c1ccccc1Cl)C(C(N)=O)=C(C)N2 (configuration not stated)	1	-0.41	4	-1	15	10
O=C(NCCCn1ccnc1)c1cc(-c2cccs2)on1	9	1.3	8	-35	x	1
O=C(OCC#CCSc1nc2ccccc2o1)c1ccco1	-3	0.67	-16	-6	5	11
CCc1nc(N)c(C#N)c(-c2ccncc2)c1C	9	-0.12	3	-7	x	-1
COc1ccc(CN(C(=O)c2cnccn2)C(C(=O)NC(C)(C)C)c2cc(OC)c(OC)c(OC)c2)cc1 (configuration not stated)	x	x	x	x	70*	x
COc1ccc(N(CC(=O)O)S(=O)(=O)c2cccnc2)cc1	7	-0.55	-1	-1	71*	1
Cc1cnc(-c2nnc(N(C)C(=O)c3ccncc3)s2)cn1	0	-0.74	0	2	x	6
O=C(Cn1nnc(-c2ccccc2Cl)n1)N1CCN(S(=O)(=O)c2ccc(Cl)cc2)CC1	4	-0.92	-20	0	76*	2
C=CCNC(=O)c1ccc(Cl)cc1Cl	14	-0.16	-21	14	x	25*
CCOc1ccc(N2C(=O)CN=C2Nc2ccccc2F)cc1	x	x	x	x	97*	x
C=CCn1c(C)nc2c(c1=O)c1nc3ccccc3nc1n2-c1ccc(C)cc1	10	0.29	5	8	x	4
CCCn1c(SCC(=O)Nc2ccc3c(c2)OCCO3)nnc1-c1ccco1	10	-3.9*	-16	12	x	3
CCN1CCN(CNC(=O)c2cnccn2)CC1	7	-4.8*	3	1	-28	-5
CCCCn1c(SCC(=O)NC(C)(C)C)nnc1-c1ccco1	11	0.74	21*	38	-42	3
Cn1c(=O)n(C)c2cc(C(N)=O)ccc21	14	1.2	32*	16	17	2
CCOc1ccccc1NC(=O)C1CCN(c2ccc(S(=O)(=O)N3CCCC3)cc2)CC1	10	-1.5	4	18	72*	9
COCCCNC(CC(=O)Nc1ccc(N(C)C)cc1)C(=O)O (configuration not stated)	-10	0.71	11	-83	x	2
O=C(O)CCc1cc(I)c(Oc2ccc(O)c(I)c2)c(I)c1	10	-0.1	3	14	x	7
Cc1cc(NC(=O)COC(=O)C(Nc2ccc(C(F)(F)F)cc2Cl)C(C)C)no1 (configuration not stated)	-2	-0.27	-5	4	x	0
COc1ccc(OC)c(C2C(C(N)=O)=C(C)Nc3nc(-c4cccc(Cl)c4)nn32)c1 (configuration not stated)	0	-4.8*	11	7	x	1
COc1ccc(-c2nnc3n2N=C(c2ccccc2)CS3)cc1OC	10	-0.75	32*	12	x	5

High-throughput results: PubChem, several laboratories
